# Compound activity (PubChem)
# The list is not random: actives were taken first. Their share in the collection is about 6.5%.
# HT1080NT lethal: kills 2HG-producing HT-1080-NT fibrosarcoma cells; HT-1080-NT fibrosarcoma viability, CellTiter-Glo ATP luminescence, 48 h; Potency, µM (series often up to 46.1 µM), for inactives: top-dose activity, negative = less viability, actives largely listed as cytotoxic; hit rate 1.6% among 360,000;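 further: NT is the 2HG producing partner of a matched IDH1 knockdown line; potency means the concentration at half of the fitted maximal effect; 0% = DMSO-treated cells and -100% = media-only wells without cells; nearly all actives have a fitted effect of over 55% in size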
#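 Luminescent CellTiter-Glo readout after 48 hours of compound exposure at 37 degrees C defined viability of HT-1080-NT cells. Activity was normalized to DMSO wells and cell-free media wells; concentration-response curves were fitted and assigned curve classes.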
# HepG2 viability: HepG2 cytotoxicity, counter-screen for TGF-b inhibitors; HepG2 CAGA-GFP viability, ATP luminescence, 18 h; Potency, µM (highest dose often 46.1 µM), without a hit: at the highest dose activity change, negative = cytotoxicity, actives largely listed as cytotoxic; hit rate 0.76% among 410,000; AID 588856; further: potency means the concentration at half of the fitted maximal effect
#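 HepG2 CAGA-GFP cells (1000/well, DMEM with 1% FBS) received compound, then TGF-beta at 500 pg/mL final, and were incubated 18 hours at 37 degrees C. Viability was read by CellTiter-Glo luminescence. Media-only wells were set as complete cell-killing and DMSO as no toxicity.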
# TGFb SMAD3 inh: blocks TGF-b signaling; Potency, µM (top dose mostly 46.1 µM), inactives show at the top dose activity, negative = inhibition, usual class: inhibitors; HepG2 CAGA-GFP TGF-b/SMAD3 reporter, GFP fluorescence, 18 h; TGF-beta stimulated, 500 pg/mL final; AID 588855; hit rate 1.2% among 410,000; further: potency means the concentration at half of the fitted maximal effect; on the % scale 0 is the no-effect control and ±100 the full control effect; nearly all actives have a fitted effect of over 65% in size
#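 First, reporter cells (HEPG2 CAGA-GFP) rested 2 h at 37 degrees C. Next, compounds were pinned in and TGF-beta added to 500 pg/mL final. After 18 h, GFP was imaged per cell and summed per well.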
# IL-1B inflam inh: blocks inflammasome-driven IL-1 beta release. THP-1 LPS/ATP IL-1B secretion, AlphaLISA, 16 h; hits give low values. AID 743279. hit rate 4.7% among 360,000. activity change, % at 57.5 µM; in the data active means activity change below about -50%; inconclusive means mostly about -30% to -49%; further: on the % scale 0 is the no-effect control and ±100 the full control effect
#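 THP-1 cells pretreated 1 hr with compounds (up to 57.5 uM final), then stimulated with LPS (250 ng/mL final) plus ATP (1.25 mM final); secreted IL-1B measured by AlphaLISA after 16 hr, decreased signal indicating inhibition.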
# HT1080 IDH1KD tx: toxicity to HT-1080 IDH1 knockdown cells (counter line) | HT-1080 IDH1 knockdown viability, ATP luminescence, 48 h | Potency, µM (top dose mostly 46.1 µM), for inactives: top-dose activity, negative = toxicity, most hits filed as cytotoxic | hit rate 2% among 360,000 | AID 686971;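 further: potency means the concentration at half of the fitted maximal effect; 0% = DMSO wells and -100% = cell-free medium wells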
#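 % activity derives from luminescence (CellTiter-Glo), normalised to DMSO and no-cell wells. HT-1080-IDH1KD cells, 750/well, had 48 h compound exposure at 37 °C.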
# Giardia killer: kills Giardia lamblia; Giardia lamblia trophozoite viability; activity change, % at 7.66 µM, hits read low; hit rate 0.15% among 340,000; AID 540267; in the data active means activity change below about -80%; inconclusive means between about -30% and that limit;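 further: parasites exposed to compound for two days anaerobically before the ATP read; on the % scale 0 is the no-effect control and ±100 the full control effect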
#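 Giardia trophozoites, 100 cells per well, were exposed to compounds for 48 hrs at 37 deg C under anaerobic conditions; viability was then read as ATP content by bioluminescence after 15-30 min at room temperature.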
# An asterisk follows results filed as active; ? = inconclusive; . = no result given. Unless noted, the call rests on the fitted dose curve; in most records, active means well fitted curve in the direction sought with a large enough effect; inconclusive means small, poorly fitted or top-dose-only effect, or another doubt; inactive means no such curve, though single readings can be large; an effect the other way counts as inactive or inconclusive.
SMILES,HT1080NT lethal,HepG2 viability,TGFb SMAD3 inh,IL-1B inflam inh,HT1080 IDH1KD tx,Giardia killer
COc1ccc(-c2nc(SCCOc3ccccc3Cl)n3[nH]c(=O)cc3n2)cc1,.,-21%,?,.,.,.
CCOc1ccc(C(=O)Nc2ccc(S(=O)(=O)N3C[C@@H]4C[C@@H](C3)c3cccc(=O)n3C4)cc2)cc1,?,-9%,-12%,29,23µM*,-10
C=CCOC(=O)C1=C(C)NC(SC)=C(C#N)C1c1cccs1 (stereo unspecified),9.2µM*,-19%,2%,-12,18µM*,7
COc1ccc(Cl)cc1NC(=O)Nc1ccc(C(=O)N2CCOCC2)cc1,6%,-37%,?,-63*,9%,-25
CC(CC(=O)Nc1ccc2c(c1)OCO2)c1ccccc1 (stereo unspecified),-1%,-11%,10%,-3,-8%,-1
Cc1ccc(NC(=O)CSc2nc3ccccc3c(=O)n2CCCN2CCCCC2)cc1C,-14%,18µM*,?,0,?,-6
Cc1cc(NC(=O)COn2nnc3ccc(S(C)(=O)=O)cc32)ccc1Br,-16%,-45%,?,-14,2%,22
COc1ccc(NC(=S)N2CCN(C(c3ccccc3)c3ccccc3)CC2)c(OC)c1,-2%,6%,-3%,-59*,?,-6
CC1(C)CCCN(C(=O)c2ccc3c(c2NCCO)C(=O)c2ccccc2C3=O)C1,-10%,-9%,-3%,-65*,-9%,16
Cc1cccc(NC(=S)NC(=O)c2ccco2)c1C,18%,2%,0%,-21,17%,44
O=C(NN=C(c1ccccc1)c1ccccc1)C(CCl)C1CCCCC1 (stereo unspecified),9%,-7%,2%,34,7%,-4
CCCCN(CC)S(=O)(=O)c1ccc(C(=O)Nc2nnc(-c3cccs3)o2)cc1,?,17%,-18%,0,8.2µM*,-7
Cc1c(N=Cc2ccc(-c3ccc(Cl)cc3)o2)c(=O)n(-c2ccccc2)n1C,14%,8%,-8%,13,8%,-15
Cc1nn(-c2ccccc2)c(Cl)c1C(=O)N1CCN(c2ncnc3c2cnn3-c2ccccc2)CC1,21µM*,-11%,?,-74*,?,1
Cn1c(=O)c(=O)n(C)c2cc(N3CCOCC3)c(NS(=O)(=O)c3ccc(Br)cc3)cc21,-1%,-4%,-5%,-69*,-1%,7
COc1ccc2nc(Cl)cc(Cl)c2c1,24%,-48%,-4%,-2,19%,?
CCC1CC=CC2C1C(=O)N(Cc1ccccc1)C2c1ccoc1 (stereo unspecified),.,-100%,10µM*,.,.,15
Cc1ccc(CNC(=O)CCNC(=O)N2CCn3c2nc2ccccc23)cc1,11%,1%,-1%,0,10%,4
COc1cc(-c2coc3c(C(=O)Nc4ccc(C(C)C)cc4)cccc23)ccc1O,?,-61%,?,14,21µM*,.
CCOC(=O)N/N=C/c1cn(Cc2ccc(F)cc2)c2ccccc12,?,-53%,2.2µM*,14,2%,11
O=C(CNc1cccc([N+](=O)[O-])c1)N/N=C/c1ccc([N+](=O)[O-])o1,?,-57%,7.1µM*,-67*,?,-107*
COc1ccc(-c2csc(N(CCc3ccccc3)C(=O)COc3ccccc3)n2)cc1,-7%,-3%,9%,0,-4%,-6
O=C(CN1C(=O)C2C3C=CC(C3)C2C1=O)NCCc1ccccc1 (stereo unspecified),8%,6%,-1%,0,20%,-13
Cc1ccc(-n2nc3c(N4CCC(C(=O)NCCc5ccco5)CC4)nnc(C)c3c2C)cc1,?,-16%,?,-18,?,-13
COc1ccc(N(C(=O)c2snc(C(N)=O)c2N)C(C(=O)NC2CCCCC2)c2ccc(C)o2)cc1 (stereo unspecified),?,-2%,11%,-50*,-8%,-6
SMILES,HT1080NT lethal,HepG2 viability,TGFb SMAD3 inh,IL-1B inflam inh,HT1080 IDH1KD tx,Giardia killer
Cc1ccccc1N=C1SCC(=O)N1Cc1ccccc1,9%,-30%,5%,-1,3%,-4
O=C(CSc1nc2ccc(Cl)cc2[nH]1)NCc1ccco1,-8%,-3%,-5%,-67*,-4%,-5
CC(C)C1CC(CCN)(Cc2ccccc2)CCO1 (stereo unspecified),?,-10%,-9%,-52*,-4%,16
COCCCNC(=S)N1CCCN(c2nc3cc(C)c(C)cc3cc2C#N)CC1,-5%,-17%,?,-74*,-11%,-7
COc1cc(CNCCc2ccccc2)cc(Br)c1OCC(=O)Nc1ccccc1C,?,-116%,?,-67*,-13%,-14
Cc1cc(NC(=O)C2CCCC2)n(-c2nc3ccccc3[nH]2)n1,7.9µM*,-23%,-1%,-16,4µM*,-11
Cc1[nH]c(-c2ccc(F)cc2)cc1C(=O)N1CCN(c2ccccc2F)CC1,?,-43%,?,?,?,21
COC(=O)COc1ccc(S(=O)(=O)N2CCCCC2)cc1[N+](=O)[O-],16%,2%,12%,-17,9%,-22
CN1C2=NCCN2C(=O)c2cc(Cl)ccc21,-3%,-51%,?,-17,0%,12
Cc1ccc(C(=O)NCc2ccc(F)cc2)s1,4%,-3%,-7%,7,-4%,6
Cn1c(=O)c(C#N)c(-c2ccccc2)n2cnnc12,3%,-1%,-5%,10,-5%,6
CC(C)(C)c1ccc(-c2cn(-c3ccc(Br)cc3)c3[n+]2CCCS3)cc1,23µM*,-21%,10µM*,-99*,8.2µM*,29
CC(C)CC(=O)Nc1ccc(N2CCN(C(=O)c3cccs3)CC2)cc1,17%,3%,3%,-12,14%,22
COc1ccc(Nc2nc(N3CCCCC3)nc3ccccc23)c(OC)c1,?,-36%,?,-62*,?,-19
